# High-throughput results (PubChem)
# BLM inh-1: inhibitors of human Bloom syndrome helicase BLM; P54132; recombinant BLM DNA unwinding, fluorescence dequenching; Potency, µM (series often up to 56.1 µM), for the others: at the highest dose activity change, negative = inhibition, actives largely listed as inhibitors; 0.2% of 350,000 active;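 further: plate controls were vehicle for no effect and no enzyme for full effect; nearly all actives have a fitted effect of over 35% in size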
# JMJD2E inh: JMJD2E (human) inhibition; JMJD2E catalytic domain, FDH-coupled NADH fluorescence (FDH is formaldehyde dehydrogenase); 1.6% of 230,000 active; Potency, µM (titrated, usually from 57.1 µM), inactives show top-dose activity change, negative = inhibition, usual class: inhibitors; B2RXH2; AID 2147; active means well fitted inhibition curve with a large enough effect, not every such curve was filed as active; inconclusive means small, poorly fitted or top-dose-only effect, or another doubt; inactive means no such curve, though single readings can be large or run the other way;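 further: 0% = wells with enzyme and -100% = buffer wells without enzyme; nearly all actives have a fitted effect of over 50% in size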
# RECQ1 inh-1: RECQ1 (human) helicase inhibition | RECQ1 DNA unwinding, red fluorescence kinetic read | Potency, µM (doses to about 57.3 µM), inactives show at the top dose activity, negative = inhibition, hits mostly inhibitors | 0.54% of 240,000 active | AID 2549;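 further: plate controls were vehicle for no effect and no enzyme for full effect; nearly all actives have a fitted effect of over 30% in size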
#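 RECQ1T1 50 nM; forked duplex (20 bp + 30-nt ss tails) 200 nM, ATP 2 mM final; pH 8.0, 2 mM MgCl2, 2.5 ug/ml poly(dI-dC); 15 min compound preincubation; discontinuous kinetic read over 2 h at RT.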
# APE1 inh-1: blocks human APE1 abasic DNA cleavage. P27695. recombinant APE1, TAMRA/BHQ-2 abasic DNA cleavage fluorescence. Potency, µM (highest dose often 65.8 µM), inactives show at the top dose activity change, negative = inhibition, hits mostly inhibitors. 0.35% of 350,000 active. AID 2517;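 further: plate controls were vehicle for no effect and reference inhibitor for full effect; nearly all actives have a fitted effect of over 55% in size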
#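 Readout is kinetic fluorescence (ex 525, em 598 nm) from cleavage of 50 nM TAMRA/BHQ-2 THF abasic duplex by 0.75 nM APE1, compound added 15 min beforehand at RT.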
# L3MBTL1 inh-1: blocks human L3MBTL1; Q9Y468; AlphaScreen L3MBTL1–H3K9me1 peptide binding; Potency, µM (titrated, usually from 57.1 µM), for inactives: at the top dose activity, negative = inhibition, hits mostly inhibitors; 0.66% of 230,000 active; AID 485360; further: on the % scale 0 is the no-effect control and ±100 the full control effect; nearly all actives have a fitted effect of over 60% in size
#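 Read-out is AlphaScreen signal from streptavidin donor and nickel chelate acceptor beads (10 ug/mL final each) bridging L3MBTL1 (50 nM) and biotinylated K9-monomethylated H3(1-15) peptide (75 nM), after 30 min compound exposure at room temperature.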
# TDP1 block: blocks human tyrosyl-DNA phosphodiesterase 1; Potency, µM (highest dose often 130 µM), for inactives: at the top dose activity change, negative = inhibition, most hits filed as inhibitors; AID 485290; recombinant TDP1, AlphaScreen DNA substrate cleavage; 0.28% of 350,000 active; Q9NUW8; further: on the % scale 0 is the no-effect control and ±100 the full control effect; nearly all actives have a fitted effect of over 40% in size
#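 Signal: AlphaScreen proximity between streptavidin donor and anti-FITC acceptor beads on intact substrate. Reaction: Tdp1 1 nM, substrate 15 nM final, 5 min RT after 15 min compound preincubation.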
# APE1 dye cs: counter-screen for APE1 inhibitors: DNA dye displacement; shares compounds with APE1 inh-1; DNA fluorescent dye displacement counterscreen, fluorescence; Potency, µM (top dose mostly 28.5 µM), for the others: at the highest dose activity change, negative = inhibition, hits mostly inhibitors; 7% of 480 active; AID 2564;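 further: loss of thiazole orange fluorescence as the dye is displaced from duplex DNA; 0% = ThO with dsDNA and no compound and -100% = ThO without dsDNA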
# Endo IV inh: Endo IV (E. coli) inhibition counter-screen; shares compounds with APE1 inh-1; E. coli Endo IV, fluorogenic AP-site DNA cleavage; Potency, µM (doses to about 27.1 µM), inactives show at the highest dose activity change, negative = inhibition, most hits filed as inhibitors; 4% of 560 active; AID 2565;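 further: plate controls were uninhibited enzyme wells for no effect and no enzyme buffer wells for full effect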
# APE1 inh-2: APE1 (human) endonuclease inhibition, confirmation | shares compounds with APE1 inh-1 | purified APE1, fluorogenic abasic-site DNA cleavage | Potency, µM (series often up to 57.1 µM), without a hit: top-dose activity change, negative = inhibition, usual class: inhibitors | 44% of 750 active; further: on the % scale 0 is the no-effect control and ±100 the full control effect; nearly all actives have a fitted effect of over 30% in size
# APE1 FP inh: displaces DNA from human APE1 in FP assay; Potency, µM (top dose mostly 28.5 µM), without a hit: top-dose activity, negative = inhibition, most hits filed as inhibitors; shares compounds with APE1 inh-1; AID 2573; APE1 binding to TAMRA-labelled double-stranded DNA, fluorescence polarization displacement; 7% of 480 active; further: on the % scale 0 is the no-effect control and ±100 the full control effect
# BLM inh-2: BLM (human) helicase inhibition, confirmation; 40% of 220 active; Potency, µM, without a hit: max response, negative = inhibition, usual class: inhibitors; shares compounds with BLM inh-1; BLM DNA unwinding, fluorescence quenching, biochemical;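 further: strand separation dequenches TAMRA so unwinding raises red fluorescence; series mostly up to about 69 µM; on the % scale 0 is the no-effect control and ±100 the full control effect; nearly all actives have a fitted effect of over 45% in size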
# RECQ1 inh conf: confirmation of human RECQ1 helicase inhibitors; shares compounds with RECQ1 inh-1; RECQ1 helicase DNA unwinding, fluorescence; Potency, µM (titrated, usually from 229 µM), without a hit: top-dose activity change, negative = inhibition, actives largely listed as inhibitors; 28% of 610 active; further: on the % scale 0 is the no-effect control and ±100 the full control effect; nearly all actives have a fitted effect of over 45% in size
# RECQ1 ADP FP: counter-screen for RECQ1 inhibitors: ADP displacement; 27% of 530 active; Potency, µM (highest dose often 228 µM), without a hit: top-dose activity change, negative = inhibition, actives largely listed as inhibitors; AID 2711; ADP fluorescence polarization displacement counterscreen; shares compounds with RECQ1 inh-1; further: on the % scale 0 is the no-effect control and ±100 the full control effect; nearly all actives have a fitted effect of over 45% in size
# RECQ1 inh-2: blocks human RECQ1 DNA unwinding | 15% of 1,100 active | shares compounds with RECQ1 inh-1 | Potency, µM (doses to about 119 µM), without a hit: at the top dose activity, negative = inhibition, hits mostly inhibitors | recombinant RECQ1 DNA unwinding, red fluorescence; further: on the % scale 0 is the no-effect control and ±100 the full control effect; nearly all actives have a fitted effect of over 50% in size
# L3MBTL1 inh-2: blocks human L3MBTL1 methyl-lysine binding | shares compounds with L3MBTL1 inh-1 | Potency, µM, hits mostly inhibitors | L3MBTL1 methyl-lysine binding inhibition, biochemical qHTS | 91% of 500 active; further: nearly all actives have a fitted effect of over 70% in size
# L3MBTL1 ctr: AlphaScreen signal inhibition, L3MBTL1 hit counter-screen | shares compounds with L3MBTL1 inh-1 | AID 602224 | AlphaScreen counterscreen, signal inhibition | 500 tested, under 10 active | Potency, µM (titrated, usually from 57.1 µM), for the others: top-dose activity change, negative = inhibition, most hits filed as inhibitors; further: 0% is about no effect
# * = called active by the depositor; i = inactive; u = inconclusive; x = no result shown; ! = a repeat was not active; [ ] = dose if it differs, or a comment. Only a selection was taken, and hits are over-represented in it overall. Unless noted, the call rests on the fitted dose curve; in most records, active means well fitted curve in the direction sought with a large enough effect; inconclusive means small, poorly fitted or top-dose-only effect, or another doubt; inactive means no such curve, though single readings can be large; an effect the other way counts as inactive or inconclusive. Potency means the concentration at half of the fitted maximal effect.
SMILES,BLM inh-1,JMJD2E inh,RECQ1 inh-1,APE1 inh-1,L3MBTL1 inh-1,TDP1 block,Endo IV inh,APE1 inh-2,others
CCN(CC)c1ccc(CC2C(=O)N(C)C(=O)N(C)C2=O)cc1,2%,-4%,32µM*,-4%,u,0%,x,x,RECQ1 inh-2=45µM*
N[C@@H](Cc1cc(I)c(O)c(I)c1)C(=O)O,0%,2%,u,0%,5%,0%,x,x,
NCCc1cc(O)c(O)cc1O,u,6.3µM*,8.9µM*,0.4µM*,x,0.25µM*,-14%[57.1 µM],u,APE1 dye cs=u;APE1 FP inh=28µM*!;RECQ1 inh conf=126µM*;RECQ1 ADP FP=100µM*
CC1=NCCc2c1[nH]c1cc(O)ccc21,40µM*!,u,u,u,-6%,23%[56.1 µM],x,x,BLM inh-2=-2%
COc1ccc(CCN)cc1O,x,2%,-2%,11%,x,3%,x,x,
CCc1ccc(N2C(=O)NC(=O)/C(=C/c3cccn3CCOc3ccc(C)cc3)C2=O)cc1,-14%,1%,u,u,-17%,5%,x,x,
CCCCCCC(=O)OC1CC(C)(C)NC(C)(C)C1,-1%,x,-12%,-2%,x,4%,x,x,
Cc1cccc(OCCn2cccc2/C=C2/C(=O)NC(=O)N(Cc3ccco3)C2=O)c1,25µM*,-22%,8.9µM*,7.9µM*,20µM*,-10%,5%,13µM*,APE1 dye cs=0%;APE1 FP inh=u;RECQ1 inh conf=u;RECQ1 ADP FP=-3%[91.9 µM];L3MBTL1 inh-2=u;L3MBTL1 ctr=u
Cc1cccc(C)c1[N+](=O)[O-],x,x,-2%,2%,x,19%,x,x,
CC(CCC(=O)O)C1CCC2C3CC[C@H]4CC(O)CC[C@@]4(C)C3CC[C@@]12C (stereo partly specified),-30%,4%,3%,u,x,-5%[56.1 µM],x,x,
c1ccc(N=NNc2ccccc2)cc1,x,x,-9%,4%,x,25%,x,x,
CC(C)(COCC1CO1)COCC1CO1 (stereo unspecified),x,x,22%,16%,x,15%,x,x,
CCOC(=O)c1c(NC(=O)c2c(N)n(CCCOC)c3nc4ccccc4nc23)sc2c1CCCC2,4µM*,10%,-6%,2%,-6%,2%,x,x,BLM inh-2=-11%
NC(Cc1cc(O)c(O)cc1O)C(=O)O (stereo unspecified),x,13µM*,0.63µM*,0.11µM*,0.16µM*,0.18µM*,-17%[57.1 µM],0.79µM*,RECQ1 inh conf=45µM*;RECQ1 ADP FP=20µM*
CCC1(CC)CCNC1=O,-1%,x,-4%,-4%,x,7%,x,x,
CC(C)OCCCNC(=O)c1c(N)n(CC2CCCO2)c2nc3ccccc3nc12 (stereo unspecified),5µM*,u,-12%,-7%,-19%,x,x,x,BLM inh-2=-11%
COc1ccc(CN2C(=O)NC(=O)/C(=C\c3ccco3)C2=O)cc1,u,-25%,u,22µM*,7.9µM*,x,2%,14µM*,APE1 dye cs=u;APE1 FP inh=-8%;L3MBTL1 inh-2=2.7*;L3MBTL1 ctr=-23%
C/C=C(/C)C(=O)O[C@H]1C(C)=C2C([C@@H]1OC(=O)CCCCCCC)[C@@](C)(OC(C)=O)C[C@@H](OC(=O)CCC)[C@@]1(O)[C@H]2OC(=O)[C@@]1(C)O (stereo partly specified),x,-12%,-15%,-4%,x,13%[56.1 µM],10µM*,u,
CC(=O)c1cccc(OCC(=O)N2CCN(CC(=O)Nc3cccc(F)c3)CC2)c1,x,x,x,2%,5%,0%,x,x,
CC1=C(O)C(=O)[C@@H]2O[C@@H]2C1=O,x,x,i,-7%,x,-9%,x,x,
C[C@H]1CO1,4%,x,-22%,-6%,x,4%,x,x,
CC(N)C(O)c1ccc(O)c(O)c1 (stereo unspecified),3%,16µM*,7.1µM*!,1.4µM*!,x,-8%[56.1 µM],36%[57.1 µM],-2%,APE1 dye cs=-5%[57.1 µM];APE1 FP inh=0%[57.1 µM];RECQ1 inh conf=u;RECQ1 ADP FP=14µM*
CC[C@@]1(O)C(=O)OCc2c1cc1n(c2=O)Cc2cc3c(O)cccc3nc2-1,-17%,x,u,u,x,u,x,x,RECQ1 inh-2=u
O=C1C=CC(=O)c2c(O)cccc21,5.6µM*,7.1µM*,4.5µM*,0.32µM*,x,-6%,-29%[57.1 µM],u,RECQ1 inh conf=7.9µM*;RECQ1 ADP FP=u
Cc1cccn2c(=O)cc(COc3cccc(NC(=O)COc4ccc(F)cc4)c3)nc12,14µM*,x,x,x,x,0%,x,x,BLM inh-2=u
